Records with an inconclusive call do not appear. Calls of active or inactive are those of the source. Calls come from the whole dose curve; as a rule, active = well fitted cell-killing curve with a large enough effect in the repeat runs; inconclusive = weak or mixed curves, or effect the other way; inactive = flat fitted curve, though single readings scatter.
Assay: qHTS assay to identify small molecule agonists of the estrogen receptor beta (ER-beta) signaling pathway - cell viability counter screen (AID 1259380); note: nearly all actives have a fitted effect of over 30% in size
Details: ER-beta-bla HEK293T viability, CellTiter-Glo luminescence, 16 h; series mostly up to 92.4 µM; activity change, negative = cytotoxicity: at the top concentration
Source text: National Center for Advancing Translational Sciences [NCATS]
NIH Chemical Genomics Center [NCGC]
U.S. Environmental Protection Agency [EPA]
National Institutes of Environmental Health Sciences [NIEHS]
National Toxicology Program [NTP]
U.S. Food and Drug Administration [FDA]
Estrogen receptor (ER), a nuclear hormone receptor, plays an important role in development, metabolic homeostasis and reproduction. Two subtypes of ER, ER-alpha and ER-beta, have similar expression patterns with some uniqueness in both types. Endocrine disrupting chemicals (EDCs) and their interactions with steroid hormone receptors like ER causes disruption of normal endocrine function. To identify the compounds that activate ER signaling, an ER beta-UAS-bla GripTite cell line (Life Technologies, Madison, WI, USA) containing a beta-lactamase reporter gene under the control of an UAS response element was used to screen Tox21 10K compound library. The cytotoxicity of the Tox21 compound library against the ER-beta-bla cell line was tested in parallel by measuring the cell viability using CellTiter-Glo assay in the same wells.
Tox21 Assay Protocol Summary:
ER-beta-UAS-bla HEK293T cells were dispensed at 2,000 cells/5 uL of assay medium containing 2% charcoal stripped FBS per well into black wall/clear-bottom 1536-well plates using a Multidrop Combi (ThermoFisher Scientific, Waltham, MA) dispenser. After the assay plates were incubated at a 37C and 5% CO2 for 6 hr, 23 nL of compounds dissolved in DMSO, positive controls or DMSO only was transferred to the assay plate by a Pintool station (Kalypsys, San Diego, CA). The plates were incubated at 37C and 5% CO2 for 16 hr. Then 1 uL of LiveBLAzerTM B/G FRET substrate was added using a BioRAPTR FRD (Flying Reagent Dispenser, Aurora Discovery, San Diego, CA) and then the plates were incubated at room temperature for 2 hours, and fluorescence intensity was measured by an Envision plate reader (PerkinElmer, Shelton, CT). For cell viability readout that measures cytotoxicity, 4 uL/well of CellTiter-Glo reagent was added into the assay plates using a FRD. After 30 min incubation at room temperature, the luminescence intensity in the plates was measured using a ViewLux (PerkinElmer) plate reader.
% is set by controls: 0 for no effect and ±100 for the full control effect.

Row | Structure (SMILES) | activity change, negative = cytotoxicity
1 | CCCCCCCCOC(C)=O | 7.41% (inactive)
2 | Cc1ncc([N+](=O)[O-])n1CC(O)CCl (stereo not given) | 1.5% [at 42.5 µM] (inactive)
3 | COCCOCCOCCOC | 0.968% (inactive)
4 | O=CN1CCOCC1 | 10.6% (inactive)
5 | CN(C1CCCCC1)S(=O)(=O)c1ccccc1N | -15.6% (inactive)
6 | CCN(CCC#N)c1ccccc1 | 5.09% (inactive)
7 | CC(C)COC(=O)CCCCC(=O)OCC(C)C | 2.31% (inactive)
8 | CC(C)c1ccccc1O | 6.19% (inactive)
9 | Nc1ccnc(=O)[nH]1 | 4.13% (inactive)
10 | COc1cc2c(Nc3ccc(Br)cc3F)ncnc2cc1OCC1CCN(C)CC1 | 1.76% [at 42.5 µM] (inactive)
11 | CCCCCCCC/C=C\CCCCCCCC(=O)OC[C@@H](O)[C@H]1OC[C@H](O)[C@H]1O | 3.16% (inactive)
12 | C=C(C)C(=O)OC | 0.542% (inactive)
13 | COCC(=O)Nc1c(I)c(C(=O)NCC(O)CO)c(I)c(C(=O)N(C)CC(O)CO)c1I (stereo not given) | 3.58% [at 42.5 µM] (inactive)
14 | COc1cc2c3cc1Oc1cc(ccc1O)C[C@@H]1c4c(cc(OC)c(O)c4Oc4ccc(cc4)C[C@@H]3N(C)CC2)CC[N+]1(C)C | 5.28% [at 42.5 µM] (inactive)
15 | O=S(=O)(O)c1cc(O)ccc1O | 6.01% (inactive)
16 | CN(C)CCOCCN(C)CCO | 3.78% (inactive)
17 | CCCCC(=O)N(C)C | 4.32% (inactive)
18 | O=S(=O)(O)CCO | 4.48% (inactive)
19 | CCC(C)(C)C1CCC(=O)CC1 | 1.43% (inactive)
20 | C=CCOCC(CO)(COCC=C)COCC=C | 0.617% [at 42.5 µM] (inactive)

Row | Structure (SMILES) | activity change, negative = cytotoxicity
21 | O=S1(=O)CCCC1 | 9.7% (inactive)
22 | CC(=O)N1CCN(c2ccc(O)cc2)CC1 | -11.2% [at 42.5 µM] (inactive)
23 | O=P(O)(O)OCC(O)CO (stereo not given) | 2.55% [at 42.5 µM] (inactive)
24 | CCC1COC(=O)O1 (stereo not given) | 7.16% (inactive)
25 | CCCCCCCCCOCC1CO1 (stereo not given) | 0.381% (inactive)
26 | C=CCOCC(O)CCl (stereo not given) | 5.88% (inactive)
27 | Nc1ccc(S(=O)(=O)Nc2ccccn2)cc1 | 2.26% [at 42.5 µM] (inactive)
28 | CC(=O)N(CC(O)CO)c1c(I)c(C(=O)NCC(O)CO)c(I)c(C(=O)NCC(O)CO)c1I (stereo not given) | 7.08% [at 42.5 µM] (inactive)
29 | CN(C)CCCNCCC#N | 1.8% (inactive)
30 | COc1ccc(N=Nc2cc(C)c(N=Nc3ccc(S(=O)(=O)O)cc3)cc2OC)cc1 | 0.117% (inactive)
31 | C=CCOC(=O)c1ccc(C(=O)OCC=C)c(C(=O)OCC=C)c1 | -2.24% (inactive)
32 | C=CCCCCCCCCCCC | -6.43% [at 8.39 µM] (inactive)
33 | NC(=O)C1(N2CCCCC2)CCN(CCCC(=O)c2ccc(F)cc2)CC1 | -5.46% [at 42.5 µM] (inactive)
34 | CCCCOC(=O)C(C)OC(=O)CCC (stereo not given) | 0.694% (inactive)
35 | CCC(=O)c1ccc(O)cc1 | 0.484% [at 42.5 µM] (inactive)
36 | NS(=O)(=O)c1cc2c(cc1Cl)NC(CC1CCCC1)NS2(=O)=O (stereo not given) | 0.386% [at 42.5 µM] (inactive)
37 | CC(Cl)COP(=O)(OCC(C)Cl)OCC(C)Cl (stereo not given) | 2.01% (inactive)
38 | CCCCCC1Nc2cc(C(F)(F)F)c(S(N)(=O)=O)cc2S(=O)(=O)N1 (stereo not given) | 0.399% [at 42.5 µM] (inactive)
39 | O=C(O)c1c(Cl)ccc(Cl)c1Cl | 2.01% (inactive)
40 | O=C(O)CCNC(=O)c1ccccc1 | 3.79% [at 42.5 µM] (inactive)

From PubChem BioAssay (Tox21)
